The supplement of paper PMC6411743
± gives the standard deviation of the averaged measurements. The full data set covers some 5,400 targets. This sample favours those with the largest changes.

Compound: Nc1nc2c(ncn2[C@@H]2O[C@H](COP(=O)(O)OP(=O)(O)OP(=O)(O)O)[C@@H](O)[C@H]2O)c(=O)[nH]1 [guanosine triphosphate]
Experiment: NP40-soluble protein abundance relative to vehicle (solubility fold change) (ratio); higher = more soluble protein in presence of GTP
Method in brief: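 Each value is a fold change relative to the detergent-processed vehicle, calculated per replicate from vsn-normalised intensities. Jurkat crude lysate received eight concentrations (0.1 to 10 mM) for 10 min at room temperature and 3 min at 37 °C, then was solubilised in 0.8% NP40 with benzonase (60 min, 4 °C). The ultracentrifuged supernatant was TMT-labelled and run by LC-MS/MS in three independent experiments.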

Sequence of UniProt Q15004 (Q15004 whole entry, one chain of several): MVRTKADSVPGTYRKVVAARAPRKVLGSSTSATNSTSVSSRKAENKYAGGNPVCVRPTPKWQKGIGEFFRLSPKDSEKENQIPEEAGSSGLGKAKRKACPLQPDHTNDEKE
Sequence of UniProt Q9NQ29 (Q9NQ29 whole entry, one chain of several): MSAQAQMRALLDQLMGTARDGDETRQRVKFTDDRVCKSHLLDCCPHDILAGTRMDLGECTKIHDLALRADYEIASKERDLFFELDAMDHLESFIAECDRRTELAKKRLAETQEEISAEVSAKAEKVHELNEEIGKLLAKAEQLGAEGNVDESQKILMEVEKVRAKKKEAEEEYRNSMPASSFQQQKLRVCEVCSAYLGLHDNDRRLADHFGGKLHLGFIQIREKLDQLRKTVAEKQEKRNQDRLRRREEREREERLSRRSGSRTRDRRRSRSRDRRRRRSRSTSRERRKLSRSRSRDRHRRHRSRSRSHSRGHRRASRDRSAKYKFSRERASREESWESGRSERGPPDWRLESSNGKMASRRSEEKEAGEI
Sequence of UniProt B0I1T2 (B0I1T2 whole entry): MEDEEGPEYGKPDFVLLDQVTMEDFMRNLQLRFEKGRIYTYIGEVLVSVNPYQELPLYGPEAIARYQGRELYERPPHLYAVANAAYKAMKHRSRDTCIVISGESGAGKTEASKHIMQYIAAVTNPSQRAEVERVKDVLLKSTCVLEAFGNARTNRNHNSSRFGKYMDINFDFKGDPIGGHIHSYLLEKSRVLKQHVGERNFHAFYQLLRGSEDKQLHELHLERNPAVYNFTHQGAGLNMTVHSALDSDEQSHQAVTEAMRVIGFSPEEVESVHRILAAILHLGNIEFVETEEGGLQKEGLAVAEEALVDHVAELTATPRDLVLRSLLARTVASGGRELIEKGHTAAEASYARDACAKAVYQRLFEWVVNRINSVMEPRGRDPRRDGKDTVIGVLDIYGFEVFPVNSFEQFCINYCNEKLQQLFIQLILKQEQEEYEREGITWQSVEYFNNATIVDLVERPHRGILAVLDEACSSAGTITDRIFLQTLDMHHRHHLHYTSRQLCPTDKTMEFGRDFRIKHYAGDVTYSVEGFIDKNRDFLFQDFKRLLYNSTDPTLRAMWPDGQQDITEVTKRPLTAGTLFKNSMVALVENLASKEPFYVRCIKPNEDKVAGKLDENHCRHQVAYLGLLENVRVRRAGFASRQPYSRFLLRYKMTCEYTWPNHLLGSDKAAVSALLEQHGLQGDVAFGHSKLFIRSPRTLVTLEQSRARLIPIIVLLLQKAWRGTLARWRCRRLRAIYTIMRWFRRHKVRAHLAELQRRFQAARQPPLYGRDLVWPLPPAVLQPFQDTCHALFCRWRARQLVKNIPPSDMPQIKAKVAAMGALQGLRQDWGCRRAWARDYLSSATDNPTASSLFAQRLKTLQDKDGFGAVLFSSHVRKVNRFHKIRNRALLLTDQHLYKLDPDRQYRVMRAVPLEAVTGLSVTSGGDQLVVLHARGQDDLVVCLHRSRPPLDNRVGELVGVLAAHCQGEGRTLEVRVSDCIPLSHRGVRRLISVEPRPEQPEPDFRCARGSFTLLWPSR
Sequence of UniProt Q96EK7 (Q96EK7 whole entry, one chain of several): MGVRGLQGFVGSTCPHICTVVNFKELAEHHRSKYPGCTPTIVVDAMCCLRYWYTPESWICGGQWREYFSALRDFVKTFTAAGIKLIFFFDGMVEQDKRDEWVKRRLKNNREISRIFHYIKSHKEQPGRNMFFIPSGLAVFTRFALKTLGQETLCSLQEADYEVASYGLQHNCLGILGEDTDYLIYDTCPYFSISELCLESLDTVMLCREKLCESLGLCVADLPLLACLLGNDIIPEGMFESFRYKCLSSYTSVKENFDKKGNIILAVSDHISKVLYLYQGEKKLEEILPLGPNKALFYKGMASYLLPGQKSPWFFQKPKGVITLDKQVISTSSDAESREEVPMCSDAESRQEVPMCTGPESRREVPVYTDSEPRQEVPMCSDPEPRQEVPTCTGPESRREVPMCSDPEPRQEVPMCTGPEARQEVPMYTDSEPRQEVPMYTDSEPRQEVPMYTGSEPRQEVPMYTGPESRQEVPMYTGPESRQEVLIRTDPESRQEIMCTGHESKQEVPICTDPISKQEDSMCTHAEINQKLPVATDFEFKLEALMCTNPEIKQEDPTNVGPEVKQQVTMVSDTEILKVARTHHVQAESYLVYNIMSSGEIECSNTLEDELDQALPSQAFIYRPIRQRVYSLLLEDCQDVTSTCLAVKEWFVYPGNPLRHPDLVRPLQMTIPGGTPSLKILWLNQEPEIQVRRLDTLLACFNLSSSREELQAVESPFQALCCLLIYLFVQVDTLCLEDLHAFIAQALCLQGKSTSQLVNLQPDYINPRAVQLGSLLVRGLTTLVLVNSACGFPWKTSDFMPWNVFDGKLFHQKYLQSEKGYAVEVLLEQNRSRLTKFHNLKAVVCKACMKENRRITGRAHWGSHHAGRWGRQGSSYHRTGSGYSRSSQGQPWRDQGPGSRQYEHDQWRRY
Sequence of UniProt P56556 (P56556 whole entry, one chain of several): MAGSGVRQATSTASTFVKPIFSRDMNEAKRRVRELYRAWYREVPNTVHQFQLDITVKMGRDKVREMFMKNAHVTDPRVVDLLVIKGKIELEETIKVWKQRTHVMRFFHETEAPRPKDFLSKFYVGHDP
Sequence of UniProt Q96CW1 (Q96CW1 whole entry, one chain of several): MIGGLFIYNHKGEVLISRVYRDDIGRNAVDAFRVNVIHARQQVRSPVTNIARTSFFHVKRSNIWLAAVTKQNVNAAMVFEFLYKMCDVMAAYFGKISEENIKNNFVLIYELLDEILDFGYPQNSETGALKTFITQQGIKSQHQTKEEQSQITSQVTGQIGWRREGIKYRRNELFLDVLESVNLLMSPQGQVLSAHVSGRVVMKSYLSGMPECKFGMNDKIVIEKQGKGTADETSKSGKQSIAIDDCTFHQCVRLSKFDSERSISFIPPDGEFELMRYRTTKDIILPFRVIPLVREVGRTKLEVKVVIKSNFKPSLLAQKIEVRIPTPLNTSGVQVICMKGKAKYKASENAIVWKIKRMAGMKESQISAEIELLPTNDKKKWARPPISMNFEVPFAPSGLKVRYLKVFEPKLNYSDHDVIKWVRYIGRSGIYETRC
Sequence of UniProt P05161 (P05161 whole entry, one chain of several): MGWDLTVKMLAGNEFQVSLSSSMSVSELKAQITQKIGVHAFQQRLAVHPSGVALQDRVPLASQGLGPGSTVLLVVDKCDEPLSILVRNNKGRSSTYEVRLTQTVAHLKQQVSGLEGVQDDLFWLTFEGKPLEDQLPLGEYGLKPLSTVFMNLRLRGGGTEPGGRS
Sequence of UniProt P23528 (P23528 whole entry, one chain of several): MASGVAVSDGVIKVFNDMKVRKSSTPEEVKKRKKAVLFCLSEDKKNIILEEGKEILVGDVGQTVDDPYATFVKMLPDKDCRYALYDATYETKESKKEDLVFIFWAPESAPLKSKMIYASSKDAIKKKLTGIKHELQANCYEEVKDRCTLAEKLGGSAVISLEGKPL
Sequence of UniProt Q9BZL6 (Q9BZL6 whole entry, one chain of several): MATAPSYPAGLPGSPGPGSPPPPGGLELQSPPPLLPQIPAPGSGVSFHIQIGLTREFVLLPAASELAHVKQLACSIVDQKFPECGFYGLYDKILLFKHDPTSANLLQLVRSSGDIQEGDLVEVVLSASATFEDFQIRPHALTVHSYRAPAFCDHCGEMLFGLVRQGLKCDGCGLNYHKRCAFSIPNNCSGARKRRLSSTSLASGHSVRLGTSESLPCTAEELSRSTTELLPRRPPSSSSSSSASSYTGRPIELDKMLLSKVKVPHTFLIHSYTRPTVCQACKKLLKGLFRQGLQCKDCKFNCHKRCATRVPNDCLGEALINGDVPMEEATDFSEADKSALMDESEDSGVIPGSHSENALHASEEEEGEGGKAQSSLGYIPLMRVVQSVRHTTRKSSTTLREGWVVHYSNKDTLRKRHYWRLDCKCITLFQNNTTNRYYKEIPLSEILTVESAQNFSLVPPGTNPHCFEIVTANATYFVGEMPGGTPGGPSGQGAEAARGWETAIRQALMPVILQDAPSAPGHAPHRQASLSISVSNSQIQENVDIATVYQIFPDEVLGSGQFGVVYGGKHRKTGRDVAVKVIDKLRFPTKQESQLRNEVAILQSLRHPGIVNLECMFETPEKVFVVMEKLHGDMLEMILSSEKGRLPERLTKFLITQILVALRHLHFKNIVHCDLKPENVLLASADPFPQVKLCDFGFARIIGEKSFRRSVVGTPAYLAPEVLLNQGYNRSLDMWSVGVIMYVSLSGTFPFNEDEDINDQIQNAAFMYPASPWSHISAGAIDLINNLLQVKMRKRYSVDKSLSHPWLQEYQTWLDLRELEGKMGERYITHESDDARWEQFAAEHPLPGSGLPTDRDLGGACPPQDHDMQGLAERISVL
Sequence of UniProt Q15629 (Q15629 whole entry, one chain of several): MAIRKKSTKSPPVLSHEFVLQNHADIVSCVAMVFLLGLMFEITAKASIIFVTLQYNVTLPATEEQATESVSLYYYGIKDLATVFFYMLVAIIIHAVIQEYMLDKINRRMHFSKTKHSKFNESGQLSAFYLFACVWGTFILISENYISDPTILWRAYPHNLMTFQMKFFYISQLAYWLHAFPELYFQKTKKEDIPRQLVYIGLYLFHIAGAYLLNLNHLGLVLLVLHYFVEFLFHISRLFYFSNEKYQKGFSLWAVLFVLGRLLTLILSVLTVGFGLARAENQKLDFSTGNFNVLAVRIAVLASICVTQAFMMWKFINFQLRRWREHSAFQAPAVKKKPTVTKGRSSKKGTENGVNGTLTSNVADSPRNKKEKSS
Sequence of UniProt Q15005 (Q15005 whole entry, one chain of several): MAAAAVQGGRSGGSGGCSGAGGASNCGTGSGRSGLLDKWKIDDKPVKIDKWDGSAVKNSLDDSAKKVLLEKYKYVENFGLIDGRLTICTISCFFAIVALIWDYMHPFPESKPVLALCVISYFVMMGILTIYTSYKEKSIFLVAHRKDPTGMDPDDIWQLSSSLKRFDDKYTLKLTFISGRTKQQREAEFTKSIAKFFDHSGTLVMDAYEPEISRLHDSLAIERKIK
Sequence of UniProt Q96B45 (Q96B45 whole entry, looked up, one chain of several): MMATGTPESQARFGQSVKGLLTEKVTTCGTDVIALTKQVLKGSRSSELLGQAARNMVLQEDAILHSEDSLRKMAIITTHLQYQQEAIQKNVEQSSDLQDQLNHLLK

Target	NP40-soluble protein abundance (concentration: 0.1mM)	NP40-soluble protein abundance (concentration: 0.5mM)	NP40-soluble protein abundance (concentration: 1mM)	NP40-soluble protein abundance (concentration: 2mM)	NP40-soluble protein abundance (concentration: 4mM)	NP40-soluble protein abundance (concentration: 6mM)	NP40-soluble protein abundance (concentration: 8mM)	NP40-soluble protein abundance (concentration: 10mM)
A0A087WT99|Q9H0W9|Q9H0W9-2|E9PPB5|E9PQS1 (UniProt Q9H0W9)	0.993 ± 0.094	0.942 ± 0.069	0.925 ± 0.048	0.899 ± 0.068	0.872 ± 0.058	0.897 ± 0.087	0.901 ± 0.11	0.848 ± 0.053
H0YKX3|Q15004 (UniProt Q15004)	1.03 ± 0.086	1.04 ± 0.062	1.07 ± 0.081	1.04 ± 0.12	0.957 ± 0.13	0.982 ± 0.15	1.19 ± 0.031	1.09 ± 0.039
C9JKQ7|C9JTV6|C9JZG2|P22102 (UniProt P22102)	0.96 ± 0.015	0.985 ± 0.03	0.9188 ± 0.0076	0.909 ± 0.023	0.895 ± 0.026	0.894 ± 0.017	0.863 ± 0.039	0.863 ± 0.022
MYO1G (UniProt B0I1T2)	1.12 ± 0.027	1.47 ± 0.26	1.95 ± 0.34	2.5 ± 0.51	2.75 ± 0.45	2.67 ± 0.49	2.58 ± 0.3	2.35 ± 0.31
A6NHB5|A6NHN7|Q14202|Q14202-2 (UniProt Q14202)	1.08 ± 0.056	1.12 ± 0.075	1.18 ± 0.092	1.31 ± 0.14	1.37 ± 0.16	1.4 ± 0.15	1.46 ± 0.15	1.42 ± 0.16
A0A087WY71|Q96CW1|Q96CW1-2 (UniProt Q96CW1)	1.09 ± 0.11	1.12 ± 0.17	0.947 ± 0.078	1.04 ± 0.16	1.04 ± 0.14	1.03 ± 0.13	0.941 ± 0.023	0.95 ± 0.09
A0A0C4DGS0|P56556 (UniProt P56556)	0.947 ± 0.069	0.934 ± 0.051	1.05 ± 0.1	1.08 ± 0.12	1.09 ± 0.17	1.02 ± 0.093	0.939 ± 0.064	1.01 ± 0.1
E9PP50|P23528 (UniProt P23528)	0.893 ± 0.054	0.906 ± 0.066	0.894 ± 0.066	0.823 ± 0.076	0.819 ± 0.068	0.839 ± 0.078	0.84 ± 0.066	0.821 ± 0.081
A0A0B4J1R7|Q96B45 (UniProt Q96B45)	0.918 ± 0.15	0.977 ± 0.18	1.02 ± 0.17	1.09 ± 0.11	1.09 ± 0.24	1 ± 0.19	1.02 ± 0.12	1.06 ± 0.18
A0A096LNZ9|A0A096LPJ4|P05161 (UniProt P05161)	0.9514 ± 0.0057	0.961 ± 0.023	0.899 ± 0.019	0.888 ± 0.02	0.869 ± 0.026	0.885 ± 0.035	0.83 ± 0.034	0.836 ± 0.034
A0A087WWH3|Q9NZM4|Q9NZM4-2 (UniProt Q9NZM4)	1.06 ± 0.018	0.989 ± 0.1	1.16 ± 0.19	1.22 ± 0.1	1.22 ± 0.15	1.13 ± 0.33	1.2 ± 0.44	1.33 ± 0.38
A0A087WUC6|E9PI68|Q15005|E9PL01 (UniProt Q15005)	0.955 ± 0.026	0.955 ± 0.018	0.899 ± 0.025	0.882 ± 0.05	0.858 ± 0.041	0.881 ± 0.045	0.859 ± 0.055	0.843 ± 0.061
G3XAN4|Q15629|Q15629-2 (UniProt Q15629)	0.776 ± 0.028	0.785 ± 0.098	0.911 ± 0.14	0.819 ± 0.16	0.8 ± 0.15	0.783 ± 0.23	0.898 ± 0.19	0.905 ± 0.16
A0A5E8|Q99501|C9JFI0 (UniProt Q99501)	1.12 ± 0.09	1.17 ± 0.18	1.21 ± 0.1	1.3 ± 0.15	1.3 ± 0.086	1.37 ± 0.075	1.46 ± 0.035	1.38 ± 0.078
A0A0B4J1Z1|C9JAB2|Q16629|Q16629-2|Q16629-3|Q16629-4 (UniProt Q16629)	1.089 ± 0.0095	1.36 ± 0.1	1.57 ± 0.23	1.58 ± 0.16	1.44 ± 0.33	1.55 ± 0.35	1.74 ± 0.47	1.75 ± 0.52
A8MXF6|B7ZBD5|Q9UBK7|Q9UBK7-2|Q9UBK7-3|Q9UNT1|Q9UNT1-2|Q9UNT1-3 (UniProt Q9UNT1+Q9UBK7+B7ZBD5+A8MXF6)	1.03 ± 0.038	1.03 ± 0.035	1.02 ± 0.032	1.01 ± 0.084	0.947 ± 0.046	0.955 ± 0.071	0.949 ± 0.053	0.94158 ± 0.00038

Target	NP40-soluble protein abundance (concentration: 0.1mM)	NP40-soluble protein abundance (concentration: 0.5mM)	NP40-soluble protein abundance (concentration: 1mM)	NP40-soluble protein abundance (concentration: 2mM)	NP40-soluble protein abundance (concentration: 4mM)	NP40-soluble protein abundance (concentration: 6mM)	NP40-soluble protein abundance (concentration: 8mM)	NP40-soluble protein abundance (concentration: 10mM)
A0A087WXI1|Q6NVY1 (UniProt Q6NVY1)	0.948 ± 0.045	0.945 ± 0.042	0.909 ± 0.082	0.875 ± 0.083	0.863 ± 0.087	0.867 ± 0.092	0.861 ± 0.096	0.841 ± 0.096
B4DTS2|Q9BZL6 (UniProt Q9BZL6)	1.02 ± 0.021	1.04 ± 0.034	0.992 ± 0.053	1.02 ± 0.055	1 ± 0.059	0.97 ± 0.031	0.946 ± 0.045	0.946 ± 0.033
A0A0U1RR32|A0A0U1RRH7|P04908|P0C0S8|P20671|Q6FI13|Q7L7L0|Q93077|Q96KK5|Q99878 (UniProt Q99878+Q7L7L0+Q6FI13+Q93077+P20671+P0C0S8+Q96KK5+P04908)	1.01 ± 0.11	0.7204 ± 0.0051	1.26 ± 0.37	1.24 ± 0.024	1.76 ± 0.48	1.92 ± 0.49	1.4 ± 0.53	2.39 ± 1.2
A0A0U1RRH6|O94880|O94880-2 (UniProt O94880)	1.05 ± 0.095	1.07 ± 0.14	1.15 ± 0.12	1.16 ± 0.065	1.34 ± 0.12	1.46 ± 0.096	1.65 ± 0.25	1.78 ± 0.25
G3V5T0|O43708 (UniProt O43708)	0.95 ± 0.046	0.961 ± 0.087	0.879 ± 0.058	0.867 ± 0.063	0.848 ± 0.068	0.854 ± 0.076	0.819 ± 0.096	0.815 ± 0.091
A0A087WY82|Q9Y624|Q9Y624-2 (UniProt Q9Y624)	1 ± 0.041	0.953 ± 0.1	0.979 ± 0.038	0.938 ± 0.059	0.851 ± 0.066	0.952 ± 0.01	0.858 ± 0.076	0.898 ± 0.011
A0A0R4J2E2|Q9Y3T6|A0A0D9SG39|E5RHX3|E5RIK1|E5RIQ4 (UniProt Q9Y3T6)	0.88 ± 0.0067	0.877 ± 0.017	0.961 ± 0.019	0.923 ± 0.048	0.94794 ± 0.00022	0.908 ± 0.017	0.89 ± 0.034	0.9192 ± 0.0019
F5GWT4|Q9H4A3|Q9H4A3-2|Q9H4A3-5|Q9H4A3-6|Q9H4A3-7 (UniProt Q9H4A3)	0.963 ± 0.058	0.99 ± 0.079	1 ± 0.081	0.96 ± 0.07	0.973 ± 0.061	0.978 ± 0.066	0.999 ± 0.074	0.994 ± 0.082
A0A0A6YYH1|H0YLI7|P59780|Q7Z6K5-2 (UniProt Q7Z6K5+P59780+H0YLI7)	1.04 ± 0.012	1.07 ± 0.045	1.06 ± 0.099	1.03 ± 0.044	0.986 ± 0.04	1.01 ± 0.076	0.989 ± 0.017	0.992 ± 0.049
E9PRF4|Q15047|Q15047-3 (UniProt Q15047)	0.977 ± 0.12	0.93 ± 0.12	0.904 ± 0.055	0.909 ± 0.039	0.873 ± 0.04	0.881 ± 0.035	0.904 ± 0.051	0.862 ± 0.017
A6NJD9|A8MVT4|A8MYK1|Q16540 (UniProt Q16540)	1.06 ± 0.1	1.11 ± 0.23	1.28 ± 0.22	1.29 ± 0.31	1.36 ± 0.41	1.14 ± 0.35	1.19 ± 0.32	1.2 ± 0.37
A0A0C4DFX4|Q6ZRS2|Q6ZRS2-2|Q6ZRS2-3 (UniProt Q6ZRS2)	1.12 ± 0.075	1.11 ± 0.013	1.3 ± 0.042	1.44 ± 0.17	1.6 ± 0.21	1.62 ± 0.17	1.86 ± 0.33	1.83 ± 0.29
F5GY05 (UniProt Q96EK7)	1.06 ± 0.034	1 ± 0.11	1.01 ± 0.036	1.06 ± 0.083	1 ± 0.047	0.99 ± 0.042	1.05 ± 0.083	1.05 ± 0.13
B8ZZ10|Q9NQ29|Q9NQ29-2|Q9NQ29-3 (UniProt Q9NQ29)	1.26 ± 0.045	1.75 ± 0.11	1.91 ± 0.18	1.95 ± 0.12	1.98 ± 0.12	2.09 ± 0.14	2.21 ± 0.28	2.22 ± 0.28
E9PKP7|E9PLT2|P17480|P17480-2 (UniProt P17480)	1.02 ± 0.025	1 ± 0.036	1.08 ± 0.025	1.2 ± 0.079	1.31 ± 0.074	1.45 ± 0.066	1.5 ± 0.053	1.87 ± 0.13
